Source: PubChem BioAssay AID1159580 (chemical genetic matrix, 2015)
The whole screen tested about 5,500 compounds, of which about 2,000 (36%) were called active. Another 18% or so got no clear call; they are omitted. Cut-off read from the data, not from the text of the source: active = normalized growth mostly below about 0.91 (no sharp cut-off); inconclusive = no clear call, values can overlap the other calls; inactive = mostly above about 0.92. The list shows a part of the results.

Assay: chemical genetic growth profiling, strain panel (AID 1159580);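 note: tested at 20 µM; growth read once vehicle control cultures reached saturation at 30 °C; 1 = growth at the plate median or of vehicle wells; lower values mean less growth of the strain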
Conditions: S. cerevisiae deletion strains, growth OD

Measured: normalized growth

COc1cccc2c1CCC1=CC(=O)CC[C@@]12C
inactive: locus YAL013W, strain DEP1, stronger effect = lower value 0.996 | locus YAL021C, strain ccr4, stronger effect = lower value 1.02 | locus YAL026C, strain drs2, stronger effect = lower value 1.01 | locus YAL030W, strain snc1, stronger effect = lower value 0.986 | locus YBL061C, strain skt5, stronger effect = lower value 0.989 | locus YBR009C, strain hhf1, stronger effect = lower value 0.992 | locus YBR021W, strain FUR4, stronger effect = lower value 0.966 | locus YBR023C, strain chs3, stronger effect = lower value 1.01 | locus YBR171W, strain sec66, stronger effect = lower value 0.987 | locus YBR229C, strain ROT2, stronger effect = lower value 1 | locus YBR231C, strain swc5, stronger effect = lower value 1.02 | locus YBR279W, strain paf1, stronger effect = lower value 1 | locus YCL011C, strain gbp2, stronger effect = lower value 0.997 | locus YCL016C, strain dcc1, stronger effect = lower value 0.999 | locus YCL029C, strain bik1, stronger effect = lower value 0.985 | locus YCL069W, strain vba3, stronger effect = lower value 0.993 | locus YCR088W, strain abp1, stronger effect = lower value 0.994 | locus YDL005C, strain med2, stronger effect = lower value 1.02 | locus YDL035C, strain GPR1, stronger effect = lower value 0.976 | locus YDL040C, strain nat1, stronger effect = lower value 1 | locus YDL074C, strain BRE1, stronger effect = lower value 0.944 | locus YDL101C, strain DUN1, stronger effect = lower value 1.01 | locus YDL134C, strain PPH21, stronger effect = lower value 0.995 | locus YDL185W, strain tfp1, stronger effect = lower value 1 | locus YDL192W, strain arf1, stronger effect = lower value 0.993 | locus YDR001C, strain nth1, stronger effect = lower value 1 | locus YDR069C, strain doa4, stronger effect = lower value 0.987 | locus YDR101C, strain arx1, stronger effect = lower value 0.981 | locus YDR137W, strain rgp1, stronger effect = lower value 1.07 | locus YDR150W, strain NUM1, stronger effect = lower value 1 | locus YDR159W, strain sac3, stronger effect = lower value 0.997 | locus YDR162C, strain NBP2, stronger effect = lower value 0.966 | locus YDR195W, strain ref2 1.04 | locus YDR297W, strain sur2, stronger effect = lower value 0.995 | locus YDR318W, strain mcm21, stronger effect = lower value 0.973 | locus YDR334W, strain swr1, stronger effect = lower value 1.02 | locus YDR335W, strain msn5, stronger effect = lower value 1.01 | locus YDR388W, stronger effect = lower value 0.989 | locus YDR392W, strain spt3, stronger effect = lower value 0.984 | locus YDR502C, strain sam2, stronger effect = lower value 0.961 | locus YEL003W, strain gim4, stronger effect = lower value 1 | locus YEL037C, strain rad23, stronger effect = lower value 0.993 | locus YEL061C, strain CIN8 (second series), stronger effect = lower value 1.01 | locus YEL061C, strain CIN8, stronger effect = lower value 1 | locus YER015W, strain faa2, stronger effect = lower value 1.01 | locus YER016W, strain bim1, stronger effect = lower value 1 | locus YER110C, stronger effect = lower value 0.983 | locus YER111C, strain swi4, stronger effect = lower value 1 | locus YER155C, strain BEM2 (second series), stronger effect = lower value 0.989 | locus YER155C, strain BEM2, stronger effect = lower value 1 | locus YER167W, strain BCK2, stronger effect = lower value 0.996 | locus YFR010W, strain ubp6, stronger effect = lower value 1.01 | locus YGL078C, strain dbp3, stronger effect = lower value 0.998 | locus YGL086W, strain mad1, stronger effect = lower value 0.987 | locus YGL167C, strain pmr1, stronger effect = lower value 1 | locus YGL173C, strain kem1, stronger effect = lower value 0.993 | locus YGL227W, strain vid30, stronger effect = lower value 1.01 | locus YGL240W, strain doc1, stronger effect = lower value 0.995 | locus YGL248W, strain PDE1, stronger effect = lower value 0.996 | locus YGL253W, strain hxk2, stronger effect = lower value 1.02 | locus YGR078C, strain PAC10, stronger effect = lower value 0.983 | locus YGR135W, strain pre9, stronger effect = lower value 0.939 | locus YGR229C, strain SMI1, stronger effect = lower value 0.98 | locus YGR252W, strain gcn5, stronger effect = lower value 0.814 | locus YHR013C, strain ard1, stronger effect = lower value 0.967 | locus YHR027C, strain rpn1, stronger effect = lower value 1.01 | locus YHR030C, strain SLT2, stronger effect = lower value 0.994 | locus YHR079C, strain IRE1 (second series), stronger effect = lower value 0.973 | locus YHR094C, strain hxt1, stronger effect = lower value 0.998 | locus YHR129C, strain ARP1, stronger effect = lower value 0.995 | locus YHR142W, strain chs7, stronger effect = lower value 0.975 | locus YHR200W, strain rpn10, stronger effect = lower value 0.989 | locus YIL066C, strain RNR3, stronger effect = lower value 0.955 | locus YIL073C, strain SPO22, stronger effect = lower value 0.949 | locus YIL125W, strain kgd1, stronger effect = lower value 0.992 | locus YIR030C, strain dcg1, stronger effect = lower value 0.983 | locus YJL092W, strain hpr5, stronger effect = lower value 1.02 | locus YJL095W, strain BCK1 (second series), stronger effect = lower value 1 | locus YJL095W, strain BCK1, stronger effect = lower value 0.972 | locus YJL115W, strain asf1, stronger effect = lower value 1.01 | locus YJL129C, strain trk1, stronger effect = lower value 0.973 | locus YJL134W, strain LCB3, stronger effect = lower value 1.01 | locus YJL154C, strain vps35, stronger effect = lower value 1 | locus YJL164C, strain tpk1, stronger effect = lower value 0.996 | locus YJL166W, strain qcr8, stronger effect = lower value 0.987 | locus YJL168C, strain set2, stronger effect = lower value 0.984 | locus YJL187C, strain SWE1 (second series), stronger effect = lower value 0.989 | locus YJR043C, strain POL32, stronger effect = lower value 0.97
